# Compounds with a hit are over-represented: about 11% of the library has one in this group of screens.
# HP1b chromo inh = HTS for Inhibitors of HP1-beta Chromodomain Interactions with Methylated Histone Tails. Chromobox protein homolog 1 (Homo sapiens), P83916. AlphaScreen HP1-beta / biotin-H3K9me3 peptide binding. Potency, µM (titrated, usually from 114 µM), without a hit: at the highest dose activity change, negative = inhibition, usual class: inhibitors. 0.56% of 390,000 active; note: nearly all actives have a fitted effect of over 70% in size
# Target sequence (P83916 whole entry, looked up): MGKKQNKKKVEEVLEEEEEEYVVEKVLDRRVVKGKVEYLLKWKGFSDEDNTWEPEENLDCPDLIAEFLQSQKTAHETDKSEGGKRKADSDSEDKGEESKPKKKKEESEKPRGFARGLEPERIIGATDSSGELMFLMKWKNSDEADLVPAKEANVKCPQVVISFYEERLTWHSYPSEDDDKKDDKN
#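 HP1-beta protein (50 nM final) preincubated 30 min at room temperature with biotinylated H3(1-18)K9me3 peptide (50 nM) in PBS pH 7.4, 0.01% Tween-20, then compound added for 30 min. AlphaScreen streptavidin donor/nickel chelate acceptor beads (10 ug/mL final), 30 min dark, luminescence read.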
# BAZ2B block = qHTS Assay for Inhibitors of BAZ2B; Potency, µM (highest dose often 114 µM), without a hit: top-dose activity change, negative = inhibition, hits mostly inhibitors; AlphaScreen BAZ2B-H3K14Ac peptide displacement; Bromodomain adjacent to zinc finger domain protein 2B (Homo sapiens), Q9UIF8; 4.4% of 360,000 active; note: % is set by controls: 0 for no effect and ±100 for the full control effect; nearly all actives have a fitted effect of over 60% in size
#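 BAZ2B (50 nM) with biotin-H3(5-23)K14Ac peptide (50 nM) in PBS pH 7.4, 0.01% Tween-20, preformed 30 min, then compound 30 min at room temperature; top concentration 110uM. AlphaScreen streptavidin donor/nickel chelate acceptor beads (10 ug/mL final), 20 min dark, signal read.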
# JMJD2A Tudor inh = qHTS Assay for Inhibitors of JMJD2A-Tudor Domain. AlphaScreen JMJD2A-Tudor / H3K4me3 peptide binding. Lysine-specific demethylase 4A (Homo sapiens), O75164. 4.4% of 390,000 active. AID 504339, 2011. Potency, µM (doses to about 114 µM), for the others: top-dose activity change, negative = inhibition, usual class: inhibitors; note: % is set by controls: 0 for no effect and ±100 for the full control effect; nearly all actives have a fitted effect of over 50% in size
# L3MBTL1 inh = qHTS Assay for the Inhibitors of L3MBTL1 | Lethal(3)malignant brain tumor-like protein 1 (Homo sapiens), Q9Y468 | AlphaScreen L3MBTL1–H3K9me1 peptide binding | Potency, µM (highest dose often 57.1 µM), for the others: top-dose activity, negative = inhibition, most hits filed as inhibitors | 0.66% of 230,000 active; note: % is set by controls: 0 for no effect and ±100 for the full control effect; nearly all actives have a fitted effect of over 60% in size
#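 L3MBTL1 (50 nM) pre-complexed 30 min with biotinylated H3(1-15)K9me1 peptide (75 nM), then compounds added for 30 min at room temperature; AlphaScreen streptavidin donor/nickel chelate acceptor beads (10 ug/mL final) read after 30 min dark incubation.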
# G9a block = qHTS Assay for Inhibitors of Histone Lysine Methyltransferase G9a | Histone-lysine N-methyltransferase EHMT2 (Homo sapiens), Q96KQ7 | G9a H3K9 monomethylation, AlphaScreen, 2 h | Potency, µM (titrated, usually from 102 µM), without a hit: at the top dose activity, negative = inhibition, usual class: inhibitors | 8.8% of 350,000 active | AID 504332, 2011; note: % is set by controls: 0 for no effect and ±100 for the full control effect; nearly all actives have a fitted effect of over 75% in size
# Target sequence (Q96KQ7 913-1193 limits assumed): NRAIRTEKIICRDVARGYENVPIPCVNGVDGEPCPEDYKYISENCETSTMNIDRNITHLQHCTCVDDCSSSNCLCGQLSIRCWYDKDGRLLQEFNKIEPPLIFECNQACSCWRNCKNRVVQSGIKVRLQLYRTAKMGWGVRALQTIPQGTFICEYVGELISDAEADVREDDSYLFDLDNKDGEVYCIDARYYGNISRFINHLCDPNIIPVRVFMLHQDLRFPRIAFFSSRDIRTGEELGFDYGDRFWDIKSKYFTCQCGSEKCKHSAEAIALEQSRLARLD
#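 AlphaScreen read-out: biotin-H3K9 peptide (500 nM) methylation by 20 nM enzyme with 20 uM SAM, 2 h at room temperature after 15 min compound preincubation; anti-monomethyl H3K9 antibody plus donor/acceptor beads, 10 min dark.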
# * = called active by the depositor; ? = inconclusive; . = not tested or not shown; [ ] = another dose, or the depositor's remark. Calls come from the whole dose curve; as a rule, active = well fitted inhibition curve with a large enough effect; inconclusive = small, poorly fitted or top-dose-only effect; inactive = no such curve, though single readings can be large or run the other way. Potency is the fitted concentration of half-maximal effect.
SMILES,HP1b chromo inh,BAZ2B block,JMJD2A Tudor inh,L3MBTL1 inh,G9a block
CC(=O)OC(C(=O)Nc1nccs1)c1ccccc1 (stereo not given),38%,-1%,-7%,2%,-8%
O=C(NCC1CCCO1)c1cccc(S(=O)(=O)NCc2ccccc2)c1 (stereo not given),34%,7%,-18%,.,?
CCN(CC)C(=O)C1=CC(c2ccc3c(c2)OCO3)=NS(=O)(=O)N1C,19%,-7%,-12%,.,-26%[59 µM]
Oc1ccc(N2CCN(C(c3ccc(Cl)cc3)c3nnnn3Cc3ccc(F)cc3)CC2)cc1 (stereo not given),?,.,40µM*,.,.
COc1ccccc1C1c2c(-c3ccc(Cl)cc3)n[nH]c2C(=O)N1c1ccc(C)cc1 (stereo not given),22%,.,?,.,?
CN(CC(=O)NCc1ccccc1)S(=O)(=O)c1ccc2[nH]c3c(c2c1)CCCC3,1%,?,?,.,?
Cc1n[nH]c(C)c1CCC(=O)N/N=C/c1cccs1,35%,-17%,-14%,-8%,?
COc1ccc(Cl)cc1NC(=O)CCn1nc(C)cc1C,10%,71µM*,?,.,-2%[59 µM]
COCCn1c(SCC(=O)Nc2cccc(S(N)(=O)=O)c2)nc2cc(Cl)ccc2c1=O,-17%,-3%,20µM*,9%,3%
COc1ccc(CNc2ncnc3c2c(-c2ccccc2)cn3-c2ccccc2)cc1,17%,-22%,-33%,.,-15%[59 µM]
O=C1Nc2ccc(C(F)(F)F)cc2N2CCCC12 (stereo not given),.,-2%,.,.,11µM*
S=C(Nc1ccccc1)Nc1nc2ccccc2n1CCOc1ccc(Br)cc1,-1%,3.2µM*,?,6.3µM*,?
COCCCNCCOc1ccc(C)cc1[N+](=O)[O-],?,?,1µM*,9%,14µM*
COCCNC(=S)NN=C1CCCCCC1,6%,-22%,-13%,.,7%
CCOC(=O)c1sc(NC(=O)CSc2nnc(Cc3ccccc3)o2)c(C#N)c1C,?,?,56µM*,7%[11.4 µM],?
O=C(CCc1ccc(Oc2cc([N+](=O)[O-])cc([N+](=O)[O-])c2)cc1)N1CCCCCC1,?,25µM*,40µM*,?,?
CN(C)c1ccc(CNC(=O)c2ccccc2NC(=O)c2nsc3ccccc23)cc1,4%[57 µM],-30%,-21%,.,-25%[59 µM]
Cc1cc(C)cc(NC(=O)C2CCN(S(=O)(=O)c3cccc(-c4noc(C)n4)c3)CC2)c1,19%,-32%,-22%,.,-10%[59 µM]
O=C(Nc1nnc(-c2ccncc2)s1)C1CCCO1 (stereo not given),-9%,-29%,100µM*,-1%,?
CCc1cccc(NC(=O)C(CC)n2nc(C)c3sc4ccccc4c3c2=O)c1 (stereo not given),43%,3%,-6%,.,-33%[59 µM]
COc1ccccc1-c1nnc2sc(-c3cnccn3)nn12,-2%,-38%,50µM*,.,?
CCOc1ccccc1NC(=O)C(=O)N/N=C/c1ccc([N+](=O)[O-])cc1,28%,-10%,4%,8%,-1%
CCC(=O)Nc1ccc(OCc2cc(C3Nc4ccccc4C(=O)N3Cc3ccccc3)ccc2OC)cc1 (stereo not given),.,.,-35%,.,.
Clc1ccc(CO/N=C2\CCCc3nonc32)cc1,81%,144%,71µM*,6%,111%
COc1cccc(N=Nc2ccc3ccccc3c2O)c1,?,1.6µM*,2.8µM*,-69%,.
SMILES,HP1b chromo inh,BAZ2B block,JMJD2A Tudor inh,L3MBTL1 inh,G9a block
O=c1c2ccccc2sn1-c1cc(S(=O)(=O)N2CCOCC2)ccc1N1CCCCC1,?,.,13µM*,.,.
CCNCc1nc2cc(OC)c(OC)cc2c(=O)[nH]1,33%,50µM*,-13%,.,?
NC1CCN(c2nc3c(cc2F)c(=O)c(C(=O)O)cn3-c2ccc(F)cc2F)C1 (stereo not given),78%,.,50µM*,.,-17%[12.7 µM]
CCOC(=O)c1ccc(N2C(=O)CC(Sc3ncccn3)C2=O)cc1 (stereo not given),47%,-12%,-7%,-1%,?
Nc1ncnc2c1nc(Cl)n2[C@@H]1O[C@H](CO)[C@@H](O)[C@@H]1O,4%[57 µM],.,-12%[57.1 µM],.,.
CCC(C)(C)NC(=O)CN(C(=O)CCC(=O)Nc1nccs1)c1ccc2c(c1)OCCO2,10%,?,-10%,.,-23%
C/C(=N\NC(=O)c1cc(O)cc(O)c1)c1ccc(NC(=O)Cc2ccccc2)cc1,32µM*,8.9µM*,14µM*,.,8.9µM*
c1cc[n+](CCCC[n+]2ccccc2)cc1,25%,8%,-8%,-4%,.
CN(C)CCCN(C(=O)c1ccc(C(=O)c2ccccc2)cc1)c1nc2cc3c(cc2s1)OCCO3,-6%,32µM*,50µM*,.,.
CN(C)CCCNS(=O)(=O)c1ccc(N2CCN(Cc3ccc4c(c3)OCO4)CC2)c([N+](=O)[O-])c1,22µM*,22µM*,5.6µM*,.,10µM*
Cc1cc(OCCCCNC(C)C)cc(C(C)C)c1,?,?,18µM*,12%,28µM*
CCCn1c(SCc2nc3sc(C)c(C)c3c(=O)[nH]2)nc2ccccc2c1=O,24%,-8%,-13%,4%,50µM*
N#Cc1ccc(C(=O)Nc2ccccc2-c2nc3ccccc3s2)c(F)c1,39%,-11%,-9%,.,1%[59 µM]
Cc1nc(N2CCCCC2)c2sc(=S)n(C)c2n1,52%,6%,-18%,-5%,?
O=S(=O)(O)c1cc(O)c2c(O)c(N=Nc3cc(Cl)ccc3O)c(S(=O)(=O)O)cc2c1,20µM*,11µM*,10µM*,.,10µM*
COc1cc(/C=N/Nc2ccc(S(N)(=O)=O)cc2[N+](=O)[O-])cc(OC)c1O,30%,?,-19%,-23%,.
c1ccc2oc(-c3csc(N4CCOCC4)n3)cc2c1,-5%,-31%,-16%,.,40µM*
O=[N+]([O-])c1ccc2[nH]c(O)c(N=NC3CCS(=O)(=O)C3)c2c1 (stereo not given),70%,-17%,-7%,.,2%[12.7 µM]
C=CCn1c(SCC(=O)Nc2ccc3c(c2)OCCO3)nnc1-c1ccccn1,11%,?,89µM*,-3%,-2%
Cc1nn(C)c2c1c(C(F)(F)F)cc(=O)n2CC(=O)NCc1ccc(OC(C)C)cc1,8%,-6%,-12%,.,14%[59 µM]
O=[N+]([O-])c1ccc(-c2csc(Nc3ccccc3)n2)cc1,-6%,.,-35%,.,.
O=C(c1ccc2c(c1)CCN2S(=O)(=O)c1ccccc1)N1CCN(c2ccc(F)cc2)CC1,7%,-26%,-33%,.,-10%
CCOc1cc(C2C(C(=O)OC)=C(C)NC3=C2C(=O)c2ccccc23)cc(Br)c1OCC (stereo not given),-26%,10µM*,13µM*,.,10µM*

# Screening data from PubChem.
